Bioassay records as filed in PubChem BioAssay.
Wnt bcat act: Wnt/beta-catenin pathway activation. Wnt/beta-catenin reporter cell assay, activator, plate reader. activation, % at 9.35 µM. actives 1.2% (n = 300,000). AID 743398; in the data active means activation above about 30%, passing the limit was not always enough; inconclusive means no clear call, values can overlap the other calls;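 further: 0% = neutral control wells and 100% = positive control wells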
SMARCA2 activ: increases SMARCA2 function in MMTV reporter cells | MG213 cells, MMTV-luciferase reporter, dexamethasone, overnight | activation, % at 9.1 µM | actives 1% (n = 370,000) | AID 652017; in the data active means activation above about 7.8%;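 further: 0% = vehicle wells and 100% = reference activator wells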
HSF1 inhib: HSF1 inhibition; NIH3T3-HGL HSE-luciferase, MG132-induced, luminescence 8 h; active compounds read low; activity change, negative = inhibition, % at 7.5 µM (by protocol); actives 0.77% (n = 300,000);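 active means more than half of replicate wells show activity change below -50%, luminescence cut by over half; inconclusive means some wells, but at most half, below -50%; inactive means no replicate well below -50%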;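 further: luciferase reports HSF-1 transcriptional activity via heat shock element; 0% = median of DMSO wells and -100% = zero luminescence signal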
MITF act: increases MITF-driven TRPM1 promoter luciferase signal | actives 0.75% (n = 300,000) | SK-MEL-5 TRPM1-promoter luciferase, 24 h; % of positive control, neutral wells = 0 | AID 588334 | activation, % at 12.5 µM;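 active means mean activation of at least 80% with every replicate also reaching 80%; inconclusive means mean reaches 80% but some replicate falls short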;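 further: 0% = neutral control wells and 100% = parthenolide positive control wells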
HSF1 activator: increases HSF-1 driven luciferase reporter signal; NIH3T3-HGL HSF-1 luciferase reporter, MG132, 8 h; 100% = twice DMSO control signal; activation, % at 9 µM; actives 1.7% (n = 300,000);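 active means mean replicate activation of at least 50% with a set share of replicates each reaching 50%; inconclusive means only one of those two conditions met; inactive means mean below 50% and too few replicates reaching it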;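 further: 0% = median of the neutral control wells and 100% = twice that signal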
esBAF inh: blocks esBAF chromatin remodeling in mouse ES cells. AID 602393. reporter increase, % at 12.5 µM. actives 2% (n = 350,000). Bmi1-luciferase knock-in reporter, 24 h; 100% = twice the neutral-well signal; in the data active means activation above about 40%; inconclusive means no clear call, values can overlap the other calls;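 further: 0% = median of the plate's neutral control wells and 100% = double that signal; a rise in the Bmi1 reporter signal indicates esBAF inhibition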
Ring1 derepress: esBAF inhibition confirmed by Ring1 de-repression | shares compounds with esBAF inh | mouse ESC E14, Ring1 mRNA RT-qPCR fold change | fold change at 33 µM | 550 tested, under 10 active | AID 743176;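 active means Ring1 gene expression raised more than 2-fold over untreated cells in both replicates at either tested dose; inconclusive means only one replicate above 2-fold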;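 further: Ring1 transcript normalised to actin housekeeping signal by TaqMan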
Fgf4 repress: esBAF inhibition confirmed by Fgf4 repression | actives 4% (n = 550) | Fgf4 expression fold change at 33 µM | mouse ESC E14, Fgf4 mRNA qPCR fold change; active compounds read low | AID 743177 | shares compounds with esBAF inh;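 active means Fgf4 expression under 0.8 fold of control in both repeat measurements at one or both tested doses; inconclusive means under 0.8 fold in just a single repeat measurement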;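 further: Fgf4 transcript normalised to actin in duplex TaqMan qPCR; cells exposed to compound for 24 h before lysis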
Bmi1 derepress: confirmation of esBAF inhibitors: Bmi1 de-repression in mouse ESCs; fold change at 33 µM; 550 tested, under 10 active; shares compounds with esBAF inh; mouse ESE14 ES cells, Bmi1 mRNA qPCR fold; active compounds read high;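 active means Bmi1 expression fold change above 6 at either tested concentration, seen in replicate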;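 further: higher fold means more Bmi1 de-repression and stronger esBAF inhibition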
A549 cytotox: cytotoxicity in A549 cells. cell viability change % (negative = cytotoxic), % at 25 µM, hits read low. plate reader. shares compounds with esBAF inh. 550 tested, under 10 active; call rule not given here
HepG2 tox SP: cytotoxicity in HepG2 cells; shares compounds with esBAF inh; plate reader; active compounds read low; actives 4% (n = 550); activity change, negative = inhibition, % at 25 µM; in the data active means activity change below about -50%
HEK293 cytotox SP: HEK293 cell cytotoxicity at single point | shares compounds with esBAF inh | plate reader | activity change, negative = inhibition, % at 25 µM, hits read low | actives 3% (n = 550) | AID 743190; in the data active means activity change below about -38%, passing the limit was not always enough
An asterisk follows results filed as active. A selection: hits, their analogues and other compounds. The true share with any hit is near 4.3%.

How did CC(C)CN1C(=O)c2ccc(NC(=O)c3cccs3)cc2C1=O do in these assays?
SMARCA2 activ: -1.1; HSF1 inhib: 15.2; MITF act: inconclusive; HSF1 activator: 28.9; esBAF inh: 63.4*; Ring1 derepress: 1.33; Fgf4 repress: 0.974; Bmi1 derepress: 2.11; A549 cytotox: 5.8; HepG2 tox SP: -3.9; HEK293 cytotox SP: -14.4

What do the screens show for `Cc1cc(C)c2c(N)c(C(=O)NN)sc2n1`?
Wnt bcat act: 3.8; SMARCA2 activ: -1.7; HSF1 inhib: -1.7; MITF act: 16.5; HSF1 activator: -15.2

Results for CCN(CC)C(=O)Oc1ccc2c(=O)c(-c3ccc(OC)cc3)coc2c1 ?
Wnt bcat act: 20.0; SMARCA2 activ: 0.4; HSF1 inhib: 26.7; MITF act: inconclusive; HSF1 activator: 38.8; esBAF inh: 60.9*; Ring1 derepress: 1.12; Fgf4 repress: 0.828; Bmi1 derepress: 1.62; A549 cytotox: -6.3; HepG2 tox SP: 1.6; HEK293 cytotox SP: -5.6

How did CC(C)C(=O)N1CCN(c2nc3ccc(Cl)cc3s2)CC1 do in these assays?
Wnt bcat act: 16.2; SMARCA2 activ: 3.2; HSF1 inhib: 21.5; MITF act: 62.8; HSF1 activator: 29.3; esBAF inh: 80.4*; Ring1 derepress: 1.17; Fgf4 repress: 0.957; Bmi1 derepress: 1.71; A549 cytotox: -0.9; HepG2 tox SP: 18.8; HEK293 cytotox SP: -19.0

How did Cc1ccc(NCSc2ccc(Cl)cc2)cc1 do in these assays?
Wnt bcat act: 16.2; SMARCA2 activ: 4.0; MITF act: 50.4; esBAF inh: 72.1*; Ring1 derepress: 0.958; Fgf4 repress: 1.06; Bmi1 derepress: 1.53; A549 cytotox: -16.2; HepG2 tox SP: 42.3; HEK293 cytotox SP: -2.4

How did COCc1nc2oc3ccc(F)cc3c(=O)c2cc1C(=O)OC do in these assays?
Wnt bcat act: 4.9; SMARCA2 activ: 1.1; HSF1 inhib: 0.1; HSF1 activator: -2.0; esBAF inh: 33.4

How did Cc1nc(Nc2ccccc2)sc1C(=O)c1ccc(F)cc1 do in these assays?
Wnt bcat act: 9.5; SMARCA2 activ: 0.1; HSF1 inhib: 8.1; MITF act: 53.2; HSF1 activator: 31.4; esBAF inh: 66.0*; Ring1 derepress: 1.1; Fgf4 repress: 0.876; Bmi1 derepress: 1.47; A549 cytotox: 7.4; HepG2 tox SP: -11.6; HEK293 cytotox SP: -0.3

How did COc1cc(C=O)c(Br)cc1OCc1ccc(C)cc1 do in these assays?
SMARCA2 activ: 1.2; HSF1 inhib: 13.7; MITF act: 21.5; HSF1 activator: 19.4; esBAF inh: 81.4*; Ring1 derepress: 1.54; Fgf4 repress: 1.12; Bmi1 derepress: 1.87; A549 cytotox: -5.1; HepG2 tox SP: 2.7; HEK293 cytotox SP: -10.9

What do the screens show for `C[C@H]1CN([C@@H](C)CO)C(=O)c2cc(C#Cc3ccncc3)cnc2O[C@H]1CN(C)C(=O)c1ccccc1F`?
esBAF inh: 3.5

Results for C[C@H](CO)N1C[C@H](C)[C@@H](CN(C)C(=O)C2CCC2)Oc2cc(-c3cccnc3)ccc2S1(=O)=O ?
esBAF inh: 4.4

What do the screens show for `O=c1c2c3c(sc2ncn1/N=C/c1ccco1)CCCC3`?
Wnt bcat act: -0.5; SMARCA2 activ: -0.4; HSF1 inhib: -1.9; MITF act: 29.1; HSF1 activator: 9.3; esBAF inh: 0.2

How did N/C(=N\OC(=O)CC1CCCCC1)c1ccccn1 do in these assays?
SMARCA2 activ: 5.5; HSF1 inhib: -9.4; MITF act: 87.5*; HSF1 activator: -14.2; esBAF inh: 82.2*; Ring1 derepress: 1.38; Fgf4 repress: inconclusive; Bmi1 derepress: 1.58; A549 cytotox: -1.2; HepG2 tox SP: -23.9; HEK293 cytotox SP: 8.2

What do the screens show for `Cc1cccc(Nc2nc(-c3sc(C)nc3C)cs2)c1`?
Wnt bcat act: 8.2; SMARCA2 activ: 0.2; HSF1 inhib: 2.4; HSF1 activator: 0.6; esBAF inh: 69.0*; Ring1 derepress: 1.19; Fgf4 repress: 0.948; Bmi1 derepress: 1.7; A549 cytotox: -1.2; HepG2 tox SP: -15.6; HEK293 cytotox SP: -22.7

How did Cc1ccc(S(=O)(=O)/N=C(/Nc2ccccc2C)c2ccccc2)cc1 do in these assays?
Wnt bcat act: 0.3; SMARCA2 activ: 0.7; MITF act: -2.4; esBAF inh: 1.6

What do the screens show for `CCOC(=O)C1=C(CSc2nc(-c3ccccc3)ccc2C#N)OC(N)=C(C#N)C1c1cccnc1` (stereo unspecified)?
SMARCA2 activ: 7.0; HSF1 inhib: -1.0; MITF act: 49.5; HSF1 activator: -0.4; esBAF inh: 72.6*; Ring1 derepress: 1.22; Fgf4 repress: inconclusive; Bmi1 derepress: 1.73; A549 cytotox: -5.6; HepG2 tox SP: -15.8; HEK293 cytotox SP: 11.0

Results for NC(=O)c1cc2ccccc2o/c1=N\NC(=O)c1ccco1 ?
SMARCA2 activ: -0.2; HSF1 inhib: -0.8; MITF act: 2.3; HSF1 activator: -6.4

Results for Cc1ccccc1C(=O)O/N=C(\N)c1ccccc1 ?
Wnt bcat act: 26.9; SMARCA2 activ: 3.6; HSF1 inhib: 19.1; MITF act: -12.4; HSF1 activator: 27.1; esBAF inh: 40.7

Results for CN(C(=O)c1ccc2c(Cl)c3c(nc2c1)CCC3)c1ccccc1 ?
Wnt bcat act: 25.1; SMARCA2 activ: 2.6; HSF1 inhib: 11.1; HSF1 activator: 0.0; esBAF inh: 87.9*; Ring1 derepress: 1.4; Fgf4 repress: 0.984; Bmi1 derepress: 1.76; A549 cytotox: 2.7; HepG2 tox SP: -22.7; HEK293 cytotox SP: 1.3

What do the screens show for `CC(=O)Nc1ccc2c(c1)Cc1c(F)cccc1-2`?
Wnt bcat act: 26.7; SMARCA2 activ: 7.7; MITF act: 41.9; esBAF inh: 83.2*; Ring1 derepress: 1.1; Fgf4 repress: inconclusive; Bmi1 derepress: 1.48; A549 cytotox: 6.9; HepG2 tox SP: 60.2; HEK293 cytotox SP: 2.7
